Pol kappa inh-1 = inhibitors of human DNA polymerase kappa. 400,000 compounds, 0.53% hits. Potency, µM (top dose mostly 107 µM), inactives show at the highest dose activity, negative = inhibition, most hits filed as inhibitors. Q9UBT6. purified Pol kappa, fluorescent DNA synthesis assay, 10 min; further: potency means the concentration at half of the fitted maximal effect; on the % scale 0 is the no-effect control and ±100 the full control effect
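Here, compound and 10 nM enzyme are combined for 15 min at room temperature; adding 50 nM substrate (final) starts DNA synthesis, tracked by fluorescence at 0 and 10 min against buffer-only wells.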
POLB inh = blocks human DNA polymerase beta activity; P06746; Pol beta primer extension/strand displacement, fluorescence kinetic; Potency, µM (doses to about 114 µM), for the others: at the highest dose activity change, negative = inhibition, usual class: inhibitors; 340,000 compounds, 1.3% hits; further: potency means the concentration at half of the fitted maximal effect; on the % scale 0 is the no-effect control and ±100 the full control effect
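Pol beta (10 nM) was preincubated with compound for 15 min at room temperature. The reaction was then started with 50 nM substrate and read immediately and after a further 10 min at room temperature.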
WRN inhibitor = WRN helicase (human) inhibition; Q14191; WRN helicase unwinding, fluorescent forked duplex, kinetic; Potency, µM (series often up to 114 µM), inactives show at the highest dose activity change, negative = inhibition, actives largely listed as inhibitors; 360,000 compounds, 0.46% hits; AID 651768; further: potency means the concentration at half of the fitted maximal effect; on the % scale 0 is the no-effect control and ±100 the full control effect; nearly all actives have a fitted effect of over 55% in size
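Kinetic red-fluorescence monitoring (525/598 nm) tracks WRN helicase activity after 100 nM fluorophore-quencher forked duplex and 2 mM ATP are added to 20 nM enzyme pretreated 15 min at room temperature with compound.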
Pol iota inh = blocks human DNA polymerase iota activity. Q9UNA4. Pol iota fluorescent replication assay, 10 min. Potency, µM (series often up to 115 µM), for inactives: top-dose activity, negative = inhibition, actives largely listed as inhibitors. 390,000 compounds, 1% hits; further: potency means the concentration at half of the fitted maximal effect
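Pol iota at 10 nM preincubated 15 min with compounds at room temperature; reaction started with fluorescent substrate, 50 nM final. Fluorescence read kinetically at 0 and 10 min; buffer-only wells as negative control.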
Pol eta inh-1 = inhibitors of human DNA polymerase eta; recombinant Pol eta, fluorescent DNA replication assay; Potency, µM (top dose mostly 114 µM), for inactives: at the highest dose activity change, negative = inhibition, hits mostly inhibitors; 390,000 compounds, 1.2% hits; AID 588591; further: potency means the concentration at half of the fitted maximal effect; on the % scale 0 is the no-effect control and ±100 the full control effect
Target sequence (Q9Y253 whole entry, looked up): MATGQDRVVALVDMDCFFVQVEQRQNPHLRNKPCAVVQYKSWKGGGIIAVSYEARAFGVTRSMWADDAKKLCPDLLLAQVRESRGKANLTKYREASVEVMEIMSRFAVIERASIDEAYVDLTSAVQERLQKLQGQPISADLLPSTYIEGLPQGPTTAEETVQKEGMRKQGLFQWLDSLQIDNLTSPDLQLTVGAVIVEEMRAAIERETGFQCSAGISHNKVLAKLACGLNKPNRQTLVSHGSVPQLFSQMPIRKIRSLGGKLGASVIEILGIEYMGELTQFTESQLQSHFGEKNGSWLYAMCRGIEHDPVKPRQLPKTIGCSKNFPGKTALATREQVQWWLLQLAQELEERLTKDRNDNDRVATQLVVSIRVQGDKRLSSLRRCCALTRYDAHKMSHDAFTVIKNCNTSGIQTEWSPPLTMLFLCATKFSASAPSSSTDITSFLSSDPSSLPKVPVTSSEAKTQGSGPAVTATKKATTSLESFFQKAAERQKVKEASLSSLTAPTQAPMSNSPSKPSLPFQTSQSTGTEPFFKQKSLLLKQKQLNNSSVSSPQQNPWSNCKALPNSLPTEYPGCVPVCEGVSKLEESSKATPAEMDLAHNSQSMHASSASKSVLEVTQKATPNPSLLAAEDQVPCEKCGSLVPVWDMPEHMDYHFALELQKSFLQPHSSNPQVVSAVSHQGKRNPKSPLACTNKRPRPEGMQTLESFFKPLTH
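Pol eta at 10 nM preincubated with compounds 15 min at room temperature; reaction started with fluorescent substrate (50 nM final) and read kinetically at 0 and 10 min.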
GALK inh confirm = confirmation of human galactokinase (GALK) inhibitors | Potency, µM (series often up to 115 µM), inactives show top-dose activity, negative = inhibition, hits mostly inhibitors | purified GALK, Kinase-Glo ATP depletion luminescence | AID 2015 | 150 compounds, 70% hits | shares compounds with Pol eta inh-1
GALK redox cs = counter-screen for GALK inhibitors: redox cycling H2O2 generation | shares compounds with Pol eta inh-1 | Phenol red-HRP H2O2 redox cycling, absorbance 600 nm | Potency, µM (doses to about 115 µM), without a hit: at the highest dose activity change, negative = H2O2 signal, most hits filed as inhibitors | 150 compounds, 40% hits
HEK293 tox = HEK-293 cytotoxicity, GALK inhibitor secondary | shares compounds with Pol eta inh-1 | HEK-293 viability, ATP luminescence (CellTiter-Glo), 24/48 h | Potency, µM (doses to about 46.1 µM), for the others: top-dose activity change, negative = cytotoxicity, actives largely listed as inhibitors | 170 compounds, 10% hits; further: potency means the concentration at half of the fitted maximal effect; on the % scale 0 is the no-effect control and ±100 the full control effect
Pol kappa inh-2 = confirmation of human DNA polymerase kappa inhibitors | AID 720501 | purified Pol-kappa, fluorescent strand-displacement substrate | Potency, µM, actives largely listed as inhibitors | 920 compounds, 76% hits | shares compounds with Pol eta inh-1; further: potency means the concentration at half of the fitted maximal effect
Pol eta inh-2 = confirmation of human DNA polymerase eta inhibitors; shares compounds with Pol eta inh-1; 2,600 compounds, 64% hits; Pol eta primer extension, TAMRA/BHQ fluorescence, 10 min; Potency, µM, actives largely listed as inhibitors; AID 720502; further: potency means the concentration at half of the fitted maximal effect
* hit, by the source's call; ? = inconclusive; nt = no result given; [ ] = dose if it differs, or a comment. Hits are enriched below; roughly 2.3% of the tested compounds scored in any of these assays. The call rests on the fitted dose curve; in most records, active means well fitted curve in the direction sought with a large enough effect; inconclusive means small, poorly fitted or top-dose-only effect, or another doubt; inactive means no such curve, though single readings can be large; an effect the other way counts as inactive or inconclusive.

SMILES	Pol kappa inh-1	POLB inh	WRN inhibitor	Pol iota inh	Pol eta inh-1	Pol eta inh-2	others
Cc1c(OC(C)C(=O)NC(Cc2c[nH]c3ccc(O)cc23)C(=O)O)ccc2c1oc(=O)c1ccccc12 (centres undefined)	?	2.5µM*	?	45µM*	20µM*	?
Cc1cc(C)nc(SCSc2nc(C)cc(C)n2)n1	-11%	1%	13%	1%	-8%	nt
O=C(CCS(=O)(=O)c1ccc(Br)cc1)NCc1cccs1	?	16µM*	?	18µM*	18µM*	?
CCOc1ccc(CCNC(=O)C2CC(C)=CCC2C(=O)O)cc1OCC (centres undefined)	-26%	25µM*	-5%[11.6 µM]	?	28µM*	54*
CCOC(=O)C1CCN(C(=O)Cn2c(=O)oc3cc(S(=O)(=O)N4CCC(C)CC4)ccc32)CC1	-23%	-11%	nt	54%	-3%	nt
CCOc1ccccc1NC(=O)CCS(=O)(=O)c1ccc(Br)cc1	?	10µM*	50µM*	18µM*	18µM*	24*
COc1ccc(C(=O)Nc2ccc(-c3nnc4n3CCCCC4)cc2)cc1OC	?	32µM*	nt	?	3%	nt	Pol kappa inh-2=17*
CCC(=O)OCC(=O)[C@@]1(OC(=O)CC)[C@@H](C)C[C@@H]2[C@H]3CCC4=CC(=O)C=C[C@]4(C)[C@@]3(F)[C@@H](O)C[C@@]21C	-12%[60.1 µM]	nt	nt	nt	nt	nt
CSc1nnc(-c2ccco2)c(-c2ccco2)n1	?	8.9µM*	?	?	11µM*	?
CCOc1ccc(/C=c2\sc3nc(-c4ccco4)nn3c2=O)cc1OCC	?	1%	?	?	14µM*	?
Cc1cccc(NC2=C/C(=N/S(=O)(=O)c3cccs3)c3ccccc3C2=O)c1	-17%	0%	-16%	-8%	-10%	nt
Cc1cccc(-c2nn(C(=S)Nc3ccccc3)cc2-c2ccnc3ccccc23)n1	14%[60.1 µM]	nt	nt	nt	nt	nt
O=C(C[n+]1cccc2cc(Cl)ccc21)c1ccc2c(c1)CCCC2	-8%	nt	nt	-2%	nt	nt
CS(=O)(=O)C1=NSC2=NC(=O)/C(=C\c3cccn3-c3ccc(Cl)cc3)C(=N)N21	-40%	22µM*	-27%[57.1 µM]	?	22µM*	?
Cc1ccc2nc(N3C(=O)C(O)=C(C(=O)c4ccc(C)o4)C3c3ccco3)sc2c1 (centres undefined)	-36%	nt	-5%	?	?	nt
O=C(OCCOCCO)c1ccccc1Nc1cccc(C(F)(F)F)c1	8%[12 µM]	nt	nt	nt	nt	nt
O=S(=O)(c1ccc(Cl)cc1)N1CCN(c2nc(-c3ccccc3)nc3ccccc23)CC1	6%	nt	nt	-1%	nt	nt
COC(=O)c1cc(Cl)ccc1NC(=O)CSc1ncc(S(=O)(=O)c2ccc(Br)cc2)c(=O)[nH]1	?	45µM*	nt	?	89µM*	?	Pol kappa inh-2=42*
Nc1c(C(=O)NCc2ccco2)sc2nc3c(cc12)C(=O)CCC3	?	32µM*	?	?	32µM*	54*
CSc1ccc(/C=C2\C(=N)N3N=C(CC(=O)N4CCCCC4)SC3=NC2=O)cc1	89µM*	?	-6%[11.6 µM]	?	45µM*	nt	Pol kappa inh-2=67*
Cc1oc(C(=O)O)cc1CSCc1cc(C(=O)O)c(C)o1	?	22µM*	?	?	3.2µM*	27*
Cc1ccc(-n2nc3ccc(NC(=O)/C=C/c4ccco4)cc3n2)cc1	?	32µM*	-26%[57.1 µM]	25µM*	?	?
CC1(C)CC(=O)C2=C(C1)c1c(ccc3ccccc13)NC2c1cc([N+](=O)[O-])cc([N+](=O)[O-])c1O (centres undefined)	-36%	45µM*	?	?	28µM*	?	Pol kappa inh-2=47*
CCN(CC)S(=O)(=O)c1ccc(NC(=O)Cc2cccs2)cc1	-27%	28µM*	3%[11.6 µM]	?	56µM*	?
Nc1c(C(=O)Nc2ccc(C(=O)O)cc2)sc2nc3c(cc12)CCCC3	-3%	-23%	nt	20%	?	nt
SMILES	Pol kappa inh-1	POLB inh	WRN inhibitor	Pol iota inh	Pol eta inh-1	Pol eta inh-2	others
O=C(Nc1nnc(S(=O)(=O)N2CCCc3ccccc32)s1)c1ccccc1Br	-1%	-20%	nt	12%	79µM*	?	Pol kappa inh-2=?
CN(C)c1ccc(/C=C2\C=Cc3ccccc32)cc1Cl	-15%	nt	nt	8%	nt	nt
COC1=C(N)C(=O)c2nc(-c3nc(C(=O)O)c(C)c(-c4ccc(OC)c(OC)c4O)c3N)ccc2C1=O	50µM*	10µM*	?	0.89µM*	3.5µM*	nt	GALK inh confirm=?;GALK redox cs=0.94µM*;HEK293 tox=0.013µM*
COc1cc(/C=N/N=C2/C(=O)Nc3ccccc32)ccc1O	-18%	10%	-15%	25%	?	nt
O=C(CSc1ccccc1)N1CCN(c2ccccn2)CC1	-11%	0%	1%	-15%	-14%	nt
NS(=O)(=O)c1ccc(NC(=O)COC(=O)c2ccc([N+](=O)[O-])s2)cc1	-22%	7.1µM*	3%[11.6 µM]	79µM*	?	nt	GALK inh confirm=33µM*;GALK redox cs=21µM*;HEK293 tox=0%
CCN(CC(=O)Nc1ccc(NC(C)=O)cc1)C(=O)c1cccc(Oc2ccccc2)c1	-9%	nt	-2%	11%	-13%	nt
COc1cc(/C=C2\SC(c3ccc(C)cc3)=NC2=O)cc(OC)c1O	-6%	-7%	?	?	-32%	nt
Cc1ccc(C(c2ccc(C)o2)c2cccc([N+](=O)[O-])c2O)o1	?	?	?	?	18µM*	85*
CCCCCC(=O)Nc1cccc(C2=NOC3(C2)C[C@@H](C(N)=O)N(C(=O)c2ccc(OC)cc2)C3)c1 (some centres undefined)	-12%	-23%	-1%	-17%	-4%	nt
O=C(Nc1cccc(Cl)c1)c1c(NC(=O)C(F)(F)F)sc2c1CCCC2	-32%	?	nt	?	25µM*	?
Cc1ccccc1OCC(=O)Nc1cc(C)c(O)c(-c2nc3ccccc3o2)c1	2%	nt	nt	?	nt	nt

Screens as filed in PubChem BioAssay.
